# In ChEMBL document CHEMBL4513141, “CO-ADD screening of NIH (USA) - Clinical Collection” (2021):
# Potency and affinity values are given separately. Square brackets hold non-standard residues; d marks the D form. Peptide text beside a SMILES is read from it. pGlu = O=C1CC[C@@H](C(=O)O)N1; Thz = O=C(O)[C@@H]1CSCN1
# Experiments:
# Staphylococcus aureus = conditions: Concentration 20 uM; ASSAY_TEST Inhibition of Bacterial Growth; detection method Absorption (OD600); MEDIA CAMHB; plate type 384well; NBS; CORNING #3640; time 18 hr
# Escherichia coli = conditions: Concentration 20 uM; ASSAY_TEST Inhibition of Bacterial Growth; detection method Absorption (OD600); MEDIA CAMHB; plate type 384well; NBS; CORNING #3640; time 18 hr
Structure (SMILES),Inhibition (Staphylococcus aureus),Inhibition (Escherichia coli)
CNCC(O)c1ccc(O)c(O)c1 (configuration not stated) [RACEPINEPHRINE],9.77%,2.6%
CCC(=O)O[C@]1(C(=O)CCl)[C@@H](C)C[C@H]2[C@@H]3CCC4=CC(=O)C=C[C@]4(C)[C@@]3(F)[C@@H](O)C[C@@]21C [CLOBETASOL PROPIONATE],-12.08%,-1.37%
O=c1c(-c2ccccc2)c1-c1ccccc1 [DIPHENCYPRONE],-9.91%,6.71%
CN(C)CCN(Cc1ccccc1)c1ccccn1.Cl [TRIPELENNAMINE HYDROCHLORIDE],-12.77%,7.66%
Cc1cccc(C)c1NC(=O)C1CCCCN1C.Cl (configuration not stated) [MEPIVACAINE HYDROCHLORIDE],10.78%,6.74%
CC(=O)NCCCCCCNC(C)=O [HEXAMETHYLENEBISACETAMIDE],-6.23%,3.8%
CCC1(c2ccccc2)C(=O)NCNC1=O [PRIMIDONE],13.4%,3.86%
COc1ccc(OC)c(C(O)CNC(=O)CN)c1.Cl (configuration not stated) [MIDODRINE HYDROCHLORIDE],15.42%,4.77%
CC(=CCC1=C(C)C(=O)c2ccccc2C1=O)CCCC(C)CCCC(C)CCCC(C)C (configuration not stated),7.33%,5.45%
C[C@]12C=CC(=O)C=C1CC[C@@H]1[C@@H]2C(=O)C[C@@]2(C)[C@H]1CC[C@]2(O)C(=O)CO [PREDNISONE],12.15%,4.61%
Br.CN(C)CCCC1(c2ccc(F)cc2)OCc2cc(C#N)ccc21 (configuration not stated) [CITALOPRAM HYDROBROMIDE],3.11%,-2.5%
COc1ccc(Cl)cc1C(=O)NCCc1ccc(S(=O)(=O)NC(=O)NC2CCCCC2)cc1 [GLYBURIDE],-3.01%,-12.57%
Cc1cccc(Nc2ccncc2S(=O)(=O)NC(=O)NC(C)C)c1 [TORSEMIDE],4.19%,6.8%
CN(CCOc1ccc(CC2SC(=O)NC2=O)cc1)c1ccccn1.O=C(O)/C=C\C(=O)O (configuration not stated) [ROSIGLITAZONE MALEATE],5.02%,0.27%
Cc1occc(=O)c1O [MALTOL],14.12%,4.13%
CCC1=C[C@H]2CN(C1)Cc1c([nH]c3ccccc13)[C@@](C(=O)OC)(c1cc3c(cc1OC)N(C)[C@H]1[C@@](O)(C(=O)OC)[C@H](OC(C)=O)[C@]4(CC)C=CCN5CC[C@]31[C@@H]54)C2.O=C(O)C(O)C(O)C(=O)O.O=C(O)C(O)C(O)C(=O)O,13.36%,2.61%
CS(=O)(=O)c1ccc(C2=C(c3ccccc3)C(=O)OC2)cc1 [ROFECOXIB],8.94%,-7.03%
COc1ccc(C(=O)NCc2ccc(OCCN(C)C)cc2)cc1OC.Cl,-18.22%,2.89%
Cl.O[C@@H](c1cc(C(F)(F)F)nc2c(C(F)(F)F)cccc12)[C@H]1CCCCN1,36.85%,7.08%
CC(=O)[C@H]1CC[C@H]2[C@@H]3C[C@H](C)C4=CC(=O)CC[C@]4(C)[C@H]3[C@@H](O)C[C@]12C [MEDRYSONE],2.89%,2.65%
N[C@@H]1CONC1=O [CYCLOSERINE],14.71%,1.47%

Structure (SMILES),Inhibition (Staphylococcus aureus),Inhibition (Escherichia coli)
COc1ccc([C@@H]2Sc3ccccc3N(CCN(C)C)C(=O)[C@@H]2OC(C)=O)cc1.Cl [DILTIAZEM HYDROCHLORIDE],12.74%,5.44%
CN(C)C(=O)Oc1ccc[n+](C)c1.[Br-] [PYRIDOSTIGMINE BROMIDE],10.54%,-0.78%
CCN(CC)CCNC(=O)c1ccc(N)cc1.Cl [PROCAINAMIDE HYDROCHLORIDE],-10.39%,-0.2%
CN(C)CC[C@@H](c1ccc(Cl)cc1)c1ccccn1.O=C(O)/C=C\C(=O)O [DEXCHLORPHENIRAMINE MALEATE],5.99%,6.96%
CCCCc1nc(Cl)c(CO)n1Cc1ccc(-c2ccccc2-c2nnn[n-]2)cc1.[K+] [LOSARTAN POTASSIUM],-19.73%,5.5%
O=C(CCNNC(=O)c1ccncc1)NCc1ccccc1 [NIALAMIDE],16.28%,8.37%
CCc1c(C)[nH]c2c1C(=O)C(CN1CCOCC1)CC2.Cl (configuration not stated) [MOLINDONE HYDROCHLORIDE],-5.38%,4.7%
CCC(=O)OCC(=O)[C@@]1(OC(=O)CC)[C@@H](C)C[C@H]2[C@@H]3CCC4=CC(=O)C=C[C@]4(C)[C@@]3(Cl)[C@@H](O)C[C@@]21C [BECLOMETHASONE DIPROPIONATE],4.92%,-8.75%
CN(C)CCCN1c2ccccc2CCc2ccc(Cl)cc21.Cl [CLOMIPRAMINE HYDROCHLORIDE],14.19%,7.04%
NC(=O)c1cnccn1 [PYRAZINAMIDE],14.57%,2%
C[C@]12CC[C@@H]3c4ccc(O)cc4CC[C@H]3[C@@H]1CC[C@@H]2O [ESTRADIOL],2.2%,-0.2%
O=C(O)COCCN1CCN([C@H](c2ccccc2)c2ccc(Cl)cc2)CC1 [LEVOCETIRIZINE],11.65%,5.57%
C[C@H](CS)C(=O)N1CCC[C@H]1C(=O)O [CAPTOPRIL],-7.06%,4.92%
Cc1ncc([N+](=O)[O-])n1CC(C)O (configuration not stated) [SECNIDAZOLE],11.92%,5.99%
COC(=O)CCc1ccc(OCC(O)CNC(C)C)cc1.Cl (configuration not stated) [ESMOLOL HYDROCHLORIDE],16.29%,-0.36%
OC[C@H]1O[C@@H](Oc2cc(O)cc(/C=C/c3ccc(O)cc3)c2)[C@H](O)[C@@H](O)[C@@H]1O [PICEID],5.5%,8.13%
CC(C)NCC(O)c1cc(O)cc(O)c1 (configuration not stated) [METAPROTERENOL],-6.69%,-6.08%
Cc1ccc(N(CC2=NCCN2)c2cccc(O)c2)cc1 [PHENTOLAMINE],2.09%,-2.29%
CC1(C)O[C@@H]2C[C@H]3[C@@H]4C[C@H](F)C5=CC(=O)C=C[C@]5(C)[C@H]4[C@@H](O)C[C@]3(C)[C@]2(C(=O)CO)O1 [FLUNISOLIDE],6.94%,3.33%
Oc1ncc(F)cn1,12.62%,10.23%
C[C@]12C[C@H](O)[C@H]3[C@@H](CCC4=CC(=O)CC[C@@]43C)[C@@H]1CC[C@@H]2C(=O)CO [CORTICOSTERONE],12.8%,2.35%

Structure (SMILES),Inhibition (Staphylococcus aureus),Inhibition (Escherichia coli)
Br.Br.O=C1CC2(CCCC2)CC(=O)N1CCNCC1COc2ccccc2O1 (configuration not stated),17.36%,6.1%
O=C1CC[C@@H](C(=O)N2CSC[C@H]2C(=O)O)N1 [PIDOTIMOD] ([pGlu]-[Thz]-OH),9.9%,2.88%
COc1cc(C(=O)NC2CCCNC2)cc(OC)c1OC (configuration not stated) [TROXIPIDE],21.18%,2.83%
CC(C)[C@H]1CC[C@H](C(=O)N[C@H](Cc2ccccc2)C(=O)O)CC1 [NATEGLINIDE],10.43%,6.41%
CC1(C)O[C@@H]2[C@@H](CO[C@@]3(COS(N)(=O)=O)OC(C)(C)O[C@@H]23)O1 [TOPIRAMATE],3.5%,6.36%
C[C@]12CCC(=O)C=C1CC[C@@H]1[C@@H]2C(=O)C[C@@]2(C)[C@H]1CC[C@]2(O)C(=O)CO [CORTISONE],18.73%,3.83%
CC1=C(/C=C/C(C)=C/C=C/C(C)=C\C(=O)O)C(C)(C)CCC1 [ISOTRETINOIN],5.02%,-1.2%
O=C(O)CCc1nc(-c2ccccc2)c(-c2ccccc2)o1 [OXAPROZIN],10.43%,2.77%
CN(C/C=C/C#CC(C)(C)C)Cc1cccc2ccccc12.Cl [TERBINAFINE HYDROCHLORIDE],10.26%,3%
COc1nc(C)nc(Cl)c1NC1=NCCN1.Cl [MOXONIDINE HYDROCHLORIDE],-14.16%,3.63%
CN1CCN(C2=Nc3ccccc3Oc3ccc(Cl)cc32)CC1.O=C(O)CCC(=O)O [LOXAPINE SUCCINATE],9.14%,4.68%
C#C[C@]1(O)CC[C@H]2[C@@H]3CCC4=CC(=O)CC[C@@H]4[C@H]3CC[C@@]21CC [LEVONORGESTREL],8.4%,3.88%
C=C1/C(=C\C=C2/CCC[C@]3(C)[C@@H]([C@H](C)CCCC(C)(C)O)CC[C@@H]23)C[C@@H](O)C[C@@H]1O [CALCITRIOL],3.12%,7.51%
CCOC(=O)C1(CCCCCCOc2ccc(Cl)cc2)CO1 (stereo not drawn) [rac-ETOMOXIR],3.7%,-5.87%
CCCCNc1cc(C(=O)O)cc(S(N)(=O)=O)c1Oc1ccccc1 [BUMETANIDE],10.97%,5.78%
CCCCC[C@H](O)/C=C/[C@H]1[C@H](O)CC(=O)[C@@H]1CCCCCCC(=O)O [ALPROSTADIL],3.1%,6.55%
c1ccc2[nH]c(-c3cscn3)nc2c1 [THIABENDAZOLE],9.35%,1.68%
COc1cc(OC)c(C(=O)CCCN2CCCC2)c(OC)c1.Cl,14.97%,2.85%
CCOC(=O)OC(C)OC1=C(C(=O)Nc2ccccn2)N(C)S(=O)(=O)c2ccccc21 (configuration not stated) [AMPIROXICAM],16.07%,-0.97%
